Assay results from the supplement of paper PMC13380429.

Tested on: Vero E6 infected with SARS-CoV-2
Assay: inhibition of SARS-CoV-2 cytopathic effect; higher = more antiviral protection, active = above 15
Conditions: 8.33 nM; 48 h

SMILES | inhibition of SARS-CoV-2 cytopathic effect
CC(C)(C)NCC(O)COc1ccc(NC(=O)NC2CCCCC2)cc1 (configuration not stated) [talinolol] | -2.2% (inactive)
NC(=O)c1ncn([C@@H]2O[C@H](CO)[C@@H](O)[C@H]2O)c1O [mizoribine] | -0.82% (inactive)
Cc1nc(NC(=O)N2CCC[C@H]2C(N)=O)sc1-c1ccnc(C(C)(C)C(F)(F)F)c1 [alpelisib] | 0.48% (inactive)
NC[C@H]1CC[C@H](C(=O)O)CC1 [tranexamic-acid] | 1.51% (inactive)
Cc1ccc(N(CC2=NCCN2)c2cccc(O)c2)cc1 [phentolamine] | 0.07% (inactive)
O=C(O)c1cc(=O)c2c(OCC(O)COc3cccc4oc(C(=O)O)cc(=O)c34)cccc2o1 [cromoglicic-acid] | -0.04% (inactive)
CC(O)Cn1cnc2c1c(=O)n(C)c(=O)n2C (configuration not stated) [Proxyphylline] | -0.86% (inactive)
COc1cc(Cc2cnc(N)nc2N)cc(OC)c1OC [trimethoprim] | 0.21% (inactive)
Cc1cc(C)cc(NC(=O)Cc2ccc(OC(C)(C)C(=O)O)cc2)c1 [efaproxiral] | -2.52% (inactive)
COc1ccc(OC)c(C(O)C(C)N)c1 (configuration not stated) [methoxamine] | -0.09% (inactive)
O=c1cc(-c2cccc3c2Sc2ccccc2S3)oc(N2CCOCC2)c1 | -2.3% (inactive)
NCC[C@H](O)C(=O)N[C@@H]1C[C@H](N)[C@@H](O[C@H]2O[C@H](CN)[C@@H](O)[C@H](O)[C@H]2O)[C@H](O)[C@H]1O[C@H]1O[C@H](CO)[C@@H](O)[C@H](N)[C@H]1O [amikacin] | 0.75% (inactive)

Same assay, conditions: 100 nM; 48 h

SMILES | inhibition of SARS-CoV-2 cytopathic effect
S=C(NCc1ccc2c(c1)OCO2)N1CCN(c2ncnc3c2oc2ccccc23)CC1 [amuvatinib] | 1.46% (inactive)
CC[N+](CC)(CC)CCC(O)(c1ccccc1)C1CCCCC1 (configuration not stated) [tridihexethyl] | -0.23% (inactive)
CC(C)C(N)C(=O)O (stereo in doubt) [L-valine] | 0.64% (inactive)
CCO[C@@H]1OC(=O)C[C@@H]1NC(=O)[C@@H]1CCCN1C(=O)[C@@H](NC(=O)c1ccc(N)c(Cl)c1)C(C)(C)C | 0.58% (inactive)
CCN(CC)CCOC(=O)C1(c2ccccc2)CCCC1 [caramiphen] | -1.97% (inactive)
CCCN(CCC)C1Cc2cc(OC)c(OC)cc2C1 | -2.03% (inactive)
CNc1nc(NCc2ccc(NS(C)(=O)=O)cc2Cl)cc(-c2ccccn2)n1 | 0.48% (inactive)
COc1ccc(CNC(=O)c2sc3nc(C)cc(C)c3c2N)cc1 | 2.17% (inactive)
COCCOc1cnc2ccn([C@H](C)c3nnc4c(F)cc(-c5cnn(C)c5)cn34)c(=O)c2c1 | 0.19% (inactive)
O=C(CN1C2=NCCN2c2ccccc21)c1ccc(-c2ccccc2)cc1 | 1.71% (inactive)
C[C@@H](O)[C@H]1C(=O)N2C(C(=O)O)=C(SCCNC=N)C[C@H]12 [imipenem] | 9.32% (inactive)
O=c1[nH]c2ccccc2n1C1CCN(CCOc2ccccc2)CC1 [oxiperomide] | -2.1% (inactive)
Cc1cccc(NC(=O)CN2CCC(c3ccccn3)CC2)c1 | -0.12% (inactive)
O=C(O)C(=O)O.[NH-][C@@H]1CCCC[C@H]1[NH-].[Pt+2] [oxaliplatin] | 10.3% (inactive)
O=C1C=CC[C@@H]2[C@H]3CCCN4CCC[C@@H](CN12)[C@@H]34 [sophocarpine] | -12.4% (inactive)
COC(=O)[C@H]1[C@H]2C[C@@H]3c4[nH]c5cc(OC)ccc5c4CCN3C[C@H]2C[C@@H](OC(=O)c2cc(OC)c(OC)c(OC)c2)[C@@H]1OC [reserpine] | 0.71% (inactive)
CC(C)[C@H]1c2ccc(F)cc2CC[C@@]1(CCN(C)CCCc1nc2ccccc2[nH]1)OC(=O)C1CC1 | 7.24% (inactive)
CC(C)(C)NC(=O)[C@@H]1CN(Cc2cccnc2)CCN1C[C@@H](O)C[C@@H](Cc1ccccc1)C(=O)N[C@H]1c2ccccc2C[C@H]1O [indinavir] | -9.09% (inactive)
C[C@H](CCC(=O)NCCS(=O)(=O)O)[C@H]1CC[C@H]2[C@@H]3[C@@H](O)C[C@@H]4C[C@H](O)CC[C@]4(C)[C@H]3CC[C@]12C [ursodeoxycholyltaurine] | 1.07% (inactive)
Cc1[nH]c(=O)c(C#N)cc1-c1ccc2nccn2c1 [olprinone] | 0.52% (inactive)

SMILES | inhibition of SARS-CoV-2 cytopathic effect
CCCCN(CCCC)CCCOC(=O)c1ccc(N)cc1 [butacaine] | 2.1% (inactive)
CSc1ccccc1OCC(O)CNC(C)C (configuration not stated) [tiprenolol] | -1.94% (inactive)
C/C(O)=C(\C#N)C(=O)Nc1ccc(C(F)(F)F)cc1 [teriflunomide] | 1.22% (inactive)
O=C1c2ccccc2C(=O)C1c1ccc(Cl)cc1 [chlorindione] | -3.27% (inactive)
O=C(O)Cc1ccc(OCCNC[C@H](O)c2ccccc2)cc1 | 0.37% (inactive)
c1ccc(CCCN2CCN(CCOC(c3ccccc3)c3ccccc3)CC2)cc1 | -0.18% (inactive)
O=C(Nc1ccc(Cl)cc1)Nc1ccc(Cl)c(Cl)c1 [triclocarban] | 0.35% (inactive)
COc1ccc(Cl)c(Nc2ncnc3cc(OCC4CCN(C)CC4)c(OC)cc23)c1 | -0.48% (inactive)
CC(C)(C)NCC(O)COc1ccc(NC(=O)NC2CCCCC2)cc1 (configuration not stated) [talinolol] | -0.81% (inactive)
NC(=O)c1ncn([C@@H]2O[C@H](CO)[C@@H](O)[C@H]2O)c1O [mizoribine] | 0.9% (inactive)
Cc1nc(NC(=O)N2CCC[C@H]2C(N)=O)sc1-c1ccnc(C(C)(C)C(F)(F)F)c1 [alpelisib] | 0.01% (inactive)
NC[C@H]1CC[C@H](C(=O)O)CC1 [tranexamic-acid] | 2.74% (inactive)
Cc1ccc(N(CC2=NCCN2)c2cccc(O)c2)cc1 [phentolamine] | -0.25% (inactive)
O=C(O)c1cc(=O)c2c(OCC(O)COc3cccc4oc(C(=O)O)cc(=O)c34)cccc2o1 [cromoglicic-acid] | -1.5% (inactive)
CC(O)Cn1cnc2c1c(=O)n(C)c(=O)n2C (configuration not stated) [Proxyphylline] | -0.81% (inactive)
COc1cc(Cc2cnc(N)nc2N)cc(OC)c1OC [trimethoprim] | -0.75% (inactive)
Cc1cc(C)cc(NC(=O)Cc2ccc(OC(C)(C)C(=O)O)cc2)c1 [efaproxiral] | 1.44% (inactive)
COc1ccc(OC)c(C(O)C(C)N)c1 (configuration not stated) [methoxamine] | 1.61% (inactive)
O=c1cc(-c2cccc3c2Sc2ccccc2S3)oc(N2CCOCC2)c1 | -0.67% (inactive)
NCC[C@H](O)C(=O)N[C@@H]1C[C@H](N)[C@@H](O[C@H]2O[C@H](CN)[C@@H](O)[C@H](O)[C@H]2O)[C@H](O)[C@H]1O[C@H]1O[C@H](CO)[C@@H](O)[C@H](N)[C@H]1O [amikacin] | 0.51% (inactive)
